Screening data (PubChem)
Sampled rows, rich in hits. Any-hit rate of the full collection: about 21%.
NS1 function inh – qHTS Assay for Inhibitors of Influenza NS1 Protein Function. 0.4% of 270,000 active. Potency, µM (doses to about 46.1 µM), for the others: top-dose activity, positive = more growth. AID 2326, 2010; calls by dose curve; further: potency means the concentration at half of the fitted maximal effect; actives are rising curves; nearly all actives have a fitted effect of over 50% in size
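Compounds were scored for reversing the slow growth caused by influenza A NS1 in S. cerevisiae, measured by optical density at 600 nm. Assay medium contained 2% galactose at pH 6.0; NS1-free yeast of the same strain were the positive control.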
Pf growth 96h – Primary qHTS for delayed death inhibitors of the malarial parasite plastid, 96 hour incubation; P. falciparum luciferase reporter growth, 96 h; Potency, µM (highest dose often 28.7 µM), without a hit: at the top dose activity change, negative = inhibition, actives largely listed as inhibitors; 6.9% of 320,000 active; further: potency means the concentration at half of the fitted maximal effect; on the % scale 0 is the no-effect control and ±100 the full control effect
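Two parasite generations (96 h, 37 C, 5% CO2) of compound exposure in infected erythrocytes (0.05% parasitemia, 2% hematocrit). Luciferase-reporter P. falciparum; decreased luminescence indicates inhibited growth, aimed at apicoplast-acting delayed death.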
Pf growth 48h – Primary qHTS for delayed death inhibitors of the malarial parasite plastid, 48 hour incubation | P. falciparum luciferase growth in erythrocytes, 48 h | Potency, µM (doses to about 28.7 µM), inactives show at the highest dose activity change, negative = inhibition, hits mostly inhibitors | 5.9% of 310,000 active; further: potency means the concentration at half of the fitted maximal effect; on the % scale 0 is the no-effect control and ±100 the full control effect
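Growth was read as firefly luciferase luminescence after a 48 h, 37 C, 5% CO2 exposure of compounds to reporter-bearing P. falciparum cultures (0.1% parasitemia, 2% hematocrit final) in Albumax-supplemented RPMI 1640.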
CHX counter – Cycloheximide Counterscreen for Small Molecule Inhibitors of Shiga Toxin. cell reporter, cycloheximide protein synthesis inhibition counterscreen. max response, %. 12% of 300,000 active; in the data active means max response mostly above about 13%, no sharp cut-off; inactive means mostly below about 14%; further: read at 38.3 µM for the half of the compounds with a filed dose; 0% is about no effect
SARS PLP yeast – qHTS of Yeast-based Assay for SARS-CoV PLP. Potency, µM (titrated, usually from 32.9 µM), for the others: at the top dose activity, positive = growth rescue, actives largely listed as activators. S. cerevisiae expressing SARS-CoV PLpro, growth rescue. AID 485353, 2010. 0.19% of 330,000 active; calls by dose curve; further: potency means the concentration at half of the fitted maximal effect; 0% is about no effect; nearly all actives have a fitted effect of over 55% in size
Shiga inhibitor – A qHTS for Small Molecule Inhibitors of Shiga Toxin; Vero cells, Shiga toxin protein synthesis inhibition reporter; inhibition, % at 38.7 µM; 9.2% of 290,000 active; AID 2315, 2010; in the data active means inhibition mostly above about 28%, no sharp cut-off; inactive means mostly below about 43%; further: 0% is about no effect
* = called active by the depositor; ? = inconclusive; · = no result given. Unless noted, the call rests on the fitted dose curve; in most records, active means well fitted inhibition curve with a large enough effect; inconclusive means small, poorly fitted or top-dose-only effect, or another doubt; inactive means no such curve, though single readings can be large or run the other way.

SMILES | NS1 function inh | Pf growth 96h | Pf growth 48h | CHX counter | SARS PLP yeast | Shiga inhibitor
N#CCSc1nc(-c2ccccc2)cs1 | -17% | · | 37% | 30* | -6% | 50*
Cc1ccc(CS(=O)(=O)c2ncc(Cl)c(C(=O)Nc3ccc(OC(F)F)cc3)n2)cc1 | -20% | 5% | 31% | 17* | -5% | 27
C/C(=N\NC(=O)c1ccc(Br)cc1)c1cccnc1 | -5% | ? | 63% | 22* | ? | 45
Cc1ccc(-c2ccc(SCC(=O)NC3CCCC3)nn2)cc1 | 0% | 19% | 2% | 4 | 2% | 8
CSc1nc(Cc2ccccc2)cc(=O)[nH]1 | -4% | -5% | 25% | -3 | 1% | -6
COc1ccc(OCc2cc(C(=O)NC3CCc4ccccc43)no2)c(Cl)c1 (stereo not given) | 4% | 10µM* | -20% | 0 | ? | -1
O=C(c1cccs1)n1nc(-c2ccccc2)nc1NCc1ccc(F)cc1 | -1% | ? | · | -1 | 8% | -16
COC1OC(COC(=O)c2ccccc2)C(OC(=O)c2ccccc2)C1OC(=O)c1ccccc1 (stereo not given) | -10% | ? | ? | 2 | 2% | -4
COC(=O)C1=C(C)N(C)C(C)=C(C(=O)OC)C1c1ccccc1C | -4% | -3% | ? | -4 | -5% | -14
CCOc1ccc(NC(=O)COC(=O)C2(C)CC2(Cl)Cl)c([N+](=O)[O-])c1 (stereo not given) | -2% | ? | ? | 18* | -11% | 45*
O=C(CSc1ccc2nnc(-c3ccccc3)n2n1)N1CCCCC1 | 0% | · | · | · | · | ·
Cc1ccc(CSCc2nc3ccccc3[nH]2)cc1 | · | ? | 10% | 39* | -2% | 66*
O=C(OC(C(=O)NC1CCCCC1)c1ccc(C(F)(F)F)cc1)c1ccco1 (stereo not given) | · | ? | ? | · | 9% | ·
N/C(Cc1cccs1)=N\OC(=O)COc1ccc(Br)cc1 | -52% | · | 16% | 30* | -5% | 23
Cc1ccccc1N=C1NC(=O)/C(=C/c2cccn2C)S1 | -3% | -17% | ? | 13* | 0% | 17
O=C(Cc1n[nH]c(=O)c2ccccc12)Nc1cccc(S(=O)(=O)N2CCCCCC2)c1 | · | ? | 9.3µM* | · | 4% | ·
COc1cc(CNC(=O)C2CC2)ccc1OCc1ccccc1 | -6% | 113% | 112% | 46* | -26% | 64*
O=C(COC(=O)/C=C/c1ccc(Cl)cc1)Nc1ccc2[nH]c(=O)[nH]c2c1 | · | 44% | 44% | · | -7% | ·
O=C1N/C(=N/O)S/C1=C/c1cccc([N+](=O)[O-])c1 | · | ? | 13% | 9 | -3% | 36
CCc1ccc(NC(=O)CNCc2ccc(OC)c(OC)c2)cc1 | 0% | 5% | · | 0 | 3% | 26
c1cncc(-c2nc(NCc3ccc4c(c3)OCO4)c3ccccc3n2)c1 | -6% | 10µM* | 13µM* | -1 | -3% | -6
COc1ccccc1CNC(=O)c1cccc(S(=O)(=O)N(C)c2ccccc2)c1 | · | ? | ? | · | 8% | ·
CCOC(=O)[C@H]1[C@H]2COc3ccc(OC)cc3[C@@H]2N2C(=O)[C@H](C)NC(=O)[C@@]12C | · | ? | 14% | · | -1% | ·
Cc1ccc(/C=N/NC(=O)C(C)Oc2ccccc2[N+](=O)[O-])s1 (stereo not given) | -9% | 64% | 48% | 2 | -2% | 15
COCc1cc(=O)n2[nH]c(-c3ccc(C)cc3)cc2n1 | 7% | 30% | · | 37* | -7% | 72*
SMILES | NS1 function inh | Pf growth 96h | Pf growth 48h | CHX counter | SARS PLP yeast | Shiga inhibitor
CCC(=O)Nc1sc2c(c1C(=O)N(C)C)CCCCC2 | 7% | 7% | -26% | -4 | 8% | -4
COc1ccc(C(=O)Nc2ccc(N3CCN(C)CC3)cc2)cc1 | -24% | 0.093µM* | 107% | 48* | -3% | ·
CCOC(=O)c1c(NC(=O)CN2CCN(C)CC2)sc(C(=O)Nc2ccccc2)c1C | 0% | 0% | 13µM* | 28* | -1% | 18
CCc1ccccc1NC(=O)C1CCCN(c2nn3c(=O)cc(C)nc3s2)C1 (stereo not given) | 10% | 10µM* | ? | -2 | 4% | -1
CCCNC(=O)c1ccccc1NC(=O)c1ccc2c(c1)NC(=O)C(C)S2 (stereo not given) | -15% | ? | ? | 12 | -7% | 15
COC1=CC(=O)OC(/C=C/c2ccccc2)C1 (stereo not given) | -2% | 38% | 46% | 23* | 11% | 47*
COc1ccc(OC)c(CN2CCC(CO)(CCOc3ccccc3)CC2)c1 | 2% | -7% | 13µM* | 1 | 0% | -16
Cc1cccc2cc3c(N)c(C#N)sc3nc12 | -14% | · | ? | 12 | -1% | 18
CCn1c(=O)n(CC)c2cc(N3CCCC3)c(NC(=O)c3ccccc3C)cc21 | -4% | 9.3µM* | ? | -2 | 8% | 3
CC(C)(C)n1ncc2c(=O)n(CC(=O)Nc3ccc(Cl)cc3)cnc21 | -12% | 275% | -22% | 1 | 3% | -6
Cc1cccc(C(=O)Oc2c(Br)cc(Br)cc2/C=N/NC(=O)c2ccncc2)c1 | 2% | 19% | 10% | -9 | 1% | -17
CSc1cccc(-n2cc(-c3ccc4c(c3)OCO4)[nH]c2=O)c1 | 6% | ? | 43% | 29* | 1% | 83*
CCC(C)N(C(=O)COC(=O)COc1c(C)cc(C)cc1C)C1CCS(=O)(=O)C1 (stereo not given) | · | 15% | 32% | · | -1% | ·
O=C(Nc1nc(-c2ccccc2)cs1)NC1CCCCC1 | 6% | 8% | 5% | 34* | -29% | 48*
O=C(CNC(=S)N(Cc1ccccc1Cl)C1CCCC1)NCCCN1CCOCC1 | · | -18% | 10µM* | 13 | 1% | -4
Cc1[nH]c(C)c2c(=O)n(Cc3ccc(Cl)cc3)ncc12 | 7% | ? | 12µM* | 0 | 1% | -1
CCOC(=O)c1cnc2c(-c3ccc(Cl)cc3)c(C)nn2c1N | 7% | 9.3µM* | 8% | 10 | -6% | -10
CC12CCC(C(=O)N3CCCc4ccccc43)(OC1=O)C2(C)C (stereo not given) | 17% | 21% | -2% | -3 | 18% | -7
CC1CCc2c(C(=O)Nc3ccc(N4CCOCC4)cc3)csc2C1 (stereo not given) | · | ? | -15% | 3 | 6% | 21
COc1ccc(OCc2cc(C(=O)N3CCCCCC3)no2)c(Cl)c1 | -33% | 15% | 33% | 47* | -7% | 68*
